The source of these data is PubChem BioAssay (NCATS).

Values joined by “and” are separate entries in the source; they are usually repeats but may differ in a detail not shown here. Equal values may be shown once. Inconclusive results are not listed. Unmarked numbers belong to inactive results. Active and inactive are the calls of the source. The call rests on the fitted dose curve; in most records, active means well fitted cell-killing curve with a large enough effect; inconclusive means small, poorly fitted or top-dose-only effect, or effect the other way; inactive means no such curve, though single readings can be large or run the other way. Numbered stars: 1 amine (or outer) side, 2 acyl side, 3 side chain; on linkers, the order of the positions; unused ones are H or OH. Bridge positions count the residues as written; N and C are the ends. Square brackets hold non-standard residues; d marks the D form. Peptide text beside a SMILES is read from it. I, II: the chains in the order shown. Actinocin(9to1) = Cc1c2oc3c(C)ccc(C(=O)[*:1])c3nc-2c(C(=O)[*:2])c(N)c1=O; NMeV = CN[CH](C(=O)O)C(C)C; Sar = CNCC(=O)O
Potency means the concentration at half of the fitted maximal effect.

The nature of the assay: Viability qHTS for spleen associated tyrosine kinase inhibitor (SYKi) drug resistant MV4-11 cells (AID 1963824). Further: nearly all actives have a fitted effect of over 35% in size. The conditions noted are these: SYKi-resistant MV4-11 viability, CellTiter-Glo, 72 h; series mostly up to 45 µM; viability, % of control: at the top concentration. An excerpt:
Department of Medicine, Hematology/Oncology
University Hospital Frankfurt, Germany.
Trials have shown promising clinical activity of the selective SYK inhibitor entospletinib in patients with high expressing HOXA9/MEIS1 acute leukemias. As the development of resistance mechanisms is a common problem in the use of targeted drugs, we performed a chemical library screen to identify drug sensitivities in SYK inhibitor resistant AML cells. […] Glucocorticoids are potent immunosuppressants which work in part by inhibiting the transcription of cytokine genes.
Described herein is a viability screen to look for activity in the SYK inhibitor drug resistant cell line against four NCATS compound libraries (MIPE 5.0, NPC, NPACT, and Kinase) totaling 11372 compounds. Active hits were reacquired for confirmation and further secondary assay testing.
SEQUENCE No. (e.g., 1, 2, 3, etc.); […] (e.g., Cells, Incubation, Reagent, etc.); VALUE; DESCRIPTION.
1; Media; 2uL; white, solid-bottom Corning assay plate.
2; Compounds; 23nL; Echo acoustic dispenser.
3; Cell; 5uL; 500 cells per well.
4: Incubation; 72hr; 37 C, 5% CO2, 95% humidity.
5; Reagent; 3uL; CellTiter-Glo reagent (Promega).
6; Incubation; 10min; room temperature.
7; Detection; Luminescence; ViewLux plate reader (PerkinElmer).
NOTES (numbers refer to Sequence numbers above
1. Quantitative high-throughput screening (qHTS) of small molecule compounds was conducted on drug resistant SYKi MV4-11 cell line.
2. Twenty-three nanoliter of small molecule compounds were added to each assay plates using the Echo acoustic dispenser (Beckman Coulter).
3. Cells were seeded into the assay plates at a final density of 500 cells in 5uL of media per well using the Multidrop Combi dispenser.
4. Plates were covered with stainless steel gasketed lids and incubated for 72 hours at standard cell culture conditions.
5. Viability was assessed by adding 3uL of CellTiter-Glo detection reagent (Promega).
6. Plates were covered with gasket lids and incubated for 10 minutes at room temperature.
7. Luminescence was measured on a ViewLux plate reader (PerkinElmer).
On the technique in general: In qHTS, concentration-response curves come from the screen itself.
For the compound `C[C@@H]1C[C@H]2[C@@H]3C[C@H](F)C4=CC(=O)C=C[C@]4(C)[C@@]3(F)[C@@H](O)C[C@]2(C)[C@@]1(O)C(=O)CO`, the Potency was 2.11 µM (active).

`O=C(Nc1ccc(N2CCC(C(=O)N3CCOCC3)CC2)cc1)c1cnc(Oc2ccccc2)nc1`: the “viability, % of control” value was 83.1%.

On to `Cc1c2oc3c(C)ccc(C(=O)NC4C(=O)NC(C(C)C)C(=O)N5CCCC5C(=O)N(C)CC(=O)N(C)C(C(C)C)C(=O)OC4C)c3nc-2c(C(=O)NC2C(=O)NC(C(C)C)C(=O)N3CCCC3C(=O)N(C)CC(=O)N(C)C(C(C)C)C(=O)OC2C)c(N)c1=O` (stereo not given) (I: TVP[Sar][NMeV] / II: TVP[Sar][NMeV]; ester I:1-I:C, II:1-II:C; linker I:N-II:N via Actinocin(9to1); configuration not given here), for which the Potency is 0.001 µM (active). As to `CC1CCC2C(C)(C)CC(C)(CO)C2(O)C1C(=O)O` (stereo not given), the “viability, % of control” value was 77%.

Regarding `O=C1OC(c2ccc(O)cc2)(c2ccc(O)cc2)c2ccccc21`, the Potency was 18.8 µM (active).

On to `CC(=O)NCCCS(=O)(=O)O`, for which the “viability, % of control” value is 87.2% [at 17.3 µM]. Still for that read-out and setting: the result for `O=c1[nH]ccc2c(S(=O)(=O)N3CCCNCC3)cccc12` reads 81%. Turning to `OCc1ccc(O[C@@H]2O[C@H](CO)[C@@H](O)[C@H](O)[C@H]2O)cc1`, the “viability, % of control” value was 86.5%. Same read-out and setting: the figure for `CC1(C)CC[C@]2(C(=O)O)CC[C@]3(C)C(=CCC4[C@@]5(C)CC[C@H](O[C@@H]6O[C@H](C(=O)O)[C@@H](O)[C@H](O[C@@H]7O[C@H](CO)[C@H](O)[C@H](O)[C@H]7O)[C@H]6O[C@@H]6O[C@H](CO)[C@@H](O)[C@H](O)[C@H]6O)C(C)(C)C5CC[C@]43C)[C@@H]2C1` (stereo not given in full) is 75.1% [at 4.97 µM]. As to `CC(C)=CCC[C@](C)(O[C@@H]1O[C@H](CO[C@@H]2OC[C@@H](O)[C@H](O)[C@H]2O)[C@@H](O)[C@H](O)[C@H]1O)[C@H]1CC[C@]2(C)[C@@H]1[C@H](O)C[C@@H]1[C@@]3(C)CC[C@H](O[C@@H]4O[C@H](CO)[C@@H](O)[C@H](O)[C@H]4O[C@@H]4O[C@H](CO)[C@@H](O)[C@H](O)[C@H]4O)C(C)(C)[C@@H]3CC[C@]12C`, the “viability, % of control” value is 94.2% [at 17.3 µM]. For `N#C/C(=C1/SC[C@@H](c2ccc(Cl)cc2Cl)S1)n1ccnc1`, the Potency was 13.3 µM (active). `COC1CC(=O)C23C(=O)NC(Cc4c[nH]c5ccccc45)C2C(C)C2(C)OC2C3/C=C/CC(C)CC1O` (stereo not given): the Potency is 4.47 µM (active).

As to `CN(C)C1CCN(C(=O)c2ccc(NC(=O)Nc3nc(N4CCOCC4)nc(N4CCOCC4)n3)cc2)CC1`, the Potency was 35.5 nM (active) and 59 nM (active).

For the compound `COCCOc1ccc2c(c1)ncn2-c1ccc2cccc(N3CCC(N)CC3)c2n1`, the Potency was 11.6 nM (active) and 16.6 nM (active).

In the case of `CCC1(C)CC(=O)NC1=O` (stereo not given), the Potency result was “inactive”. In the case of `CC(C)Oc1ccc(-c2nc(-c3cccc4c3CCC4NCCC(=O)O)no2)cc1C#N` (stereo not given), the “viability, % of control” value was 75.8%. `CNc1nc(Cc2ccccc2)nc2c1CCNC[C@@H]2C`: the Potency is 11.6 µM (active). In the case of `Cc1cccc(C)c1OCC(C)N` (stereo not given), the “viability, % of control” value is 88.3%. As for `CS(=O)(=O)N1CCN(Cc2cc3nc(-c4cccc5[nH]ncc45)nc(N4CCOCC4)c3s2)CC1`, the Potency was 461 nM (active) and 2.09 µM (active).

Consider `NCCOc1cc(C(=O)Nc2cc(OCCN)c3ccccc3n2)nc(C(=O)Nc2cc(OCCN)c3ccccc3n2)c1`, for which the Potency was 2.59 µM (active) and 3.72 µM (active). For the compound `COc1cc2ncnc(Nc3cccc(I)c3)c2cc1OC`, the Potency is 2.91 µM (active) and 13 µM (active). As for `C=C1CC/C=C(/CO)C(=O)C[C@@H]2[C@@H]1CC2(C)C`, the “viability, % of control” value was 73.6%.

For the compound `CNc1cc2[nH]c(=O)n(-c3ccc(NC(=O)NS(=O)(=O)c4ccc(Cl)s4)cc3)c(=O)c2cc1F`, the “viability, % of control” value is 83.1%. Still for that read-out and setting: the figure for `C=C1C(OC(C)=O)C(=O)C2C(C)(C)C(O)CCC2(C)C1CC(OC(C)=O)/C(C)=C/COC(C)=O` (stereo not given) is 79% [at 17.3 µM]. Turning to `CC(=O)O[C@@H]1C[C@@H](OC(C)=O)C(C)(C)/C=C/[C@H](C)[C@H](OC(C)=O)[C@@]2(O)C[C@H](C)[C@H](OC(=O)c3ccccc3)[C@@H]2/C=C/1C`, the Potency was 2.73 µM (active). Turning to `CC(C)Cc1ccc(C(C)C(=O)O)cc1` (stereo not given), the Potency result is “inactive”. In the case of `COc1cc(C(CO)CO[C@@H]2O[C@H](CO)[C@@H](O)[C@H](O)[C@H]2O)ccc1O` (stereo not given in full), the “viability, % of control” value was 94.7%. The same measure, in the same setting: the figure for `C[Se]CCC(N)C(=O)O` (stereo not given) is 66.6% [at 91.9 µM]. Same read-out and setting: the result for `Cc1c(C)c2c(c(C)c1OC(=O)CCC(=O)OCCO)CC[C@@](C)(CCC[C@H](C)CCC[C@H](C)CCCC(C)C)O2` reads 3.58%; that for `CC(=O)NC1CC(=O)C23C(=O)NC(Cc4c[nH]c5ccccc45)C2C(C)=C(C)C(O)C3/C=C/CC(C)/C=C(/C)C(O)C1O` (stereo not given), 72.8% [at 17.3 µM]; that for `C[C@H]1[C@H](C)CC[C@]2(C(=O)OC3OC(CO)C(O)C(O)C3O)CC[C@]3(C(=O)O)C(=CCC4[C@@]5(C)CC[C@H](O[C@@H]6O[C@@H](C)[C@H](OC7OC(CO)C(O)C(O)C7O)[C@@H](O)[C@H]6O)C(C)(C)C5CC[C@]43C)[C@H]12` (stereo not given in full), 108% [at 9.25 µM]. In the case of `CO/N=C(/C(=O)N[C@@H]1C(=O)N2C(C(=O)OCOC(=O)C(C)(C)C)=C(C)CS[C@H]12)c1csc(N)n1`, the Potency is 23.7 µM (active). Regarding `CC(C)NC[C@@H](O)COc1ccc(CC(N)=O)cc1`, the “viability, % of control” value is 98.2%. Still for that read-out and setting: the result for `CC1(C)O[C@@]2(C)CC[C@@H]1C[C@@H]2OC1OC(CO)C(O)C(O)C1O` (stereo not given in full) reads 86%; that for `COc1ccc(C[C@H](C)NC[C@@H](O)c2ccc(O)c(NC=O)c2)cc1`, 74.3%. For the compound `NS(=O)(=O)c1ccc(Cc2c(-c3cccc(-c4ccccc4)c3)nn(-c3nc(C(=O)O)cs3)c2CC2CC2)cc1`, the Potency was 10.5 µM (active). For the compound `CCOC(=O)N1CCN(/[N+]([O-])=N/Oc2ccc([N+](=O)[O-])cc2[N+](=O)[O-])CC1`, the Potency is 2.63 µM (active). In the case of `CN1CCN(C(=O)c2ccc(Nc3nccc(-c4cccs4)n3)cc2Cl)CC1`, the Potency is 2.06 µM (active). Consider `CCC[C@@H]1C[C@@H](C(=O)N[C@@H]([C@H]2O[C@H](SC)[C@H](O)[C@@H](O)[C@H]2O)[C@H](C)Cl)N(C)C1`, for which the “viability, % of control” value is 77.4%. In the case of `CC1=C(CO)C(=O)O[C@@H]([C@@H](C)[C@H]2CC[C@H]3[C@@H]4C[C@H]5O[C@]56[C@@H](O)C=CC(=O)[C@]6(C)[C@H]4CC[C@]23C)C1`, the Potency was 317 nM (active) and 263 nM (active).
